Assay outcomes (PubChem BioAssay)
The full list was thinned out, with hits kept by preference.
nsP2pro primary: blocks chikungunya virus nsP2 protease peptide cleavage; Q8JUX6; FRET peptide cleavage, nsP2pro, fluorescence 1 h; Potency, µM (highest dose often 24.9 µM), hits mostly inhibitors; hit rate 1.1% among 31,000; AID 1964107; also: nearly all actives have a fitted effect of over 60% in size
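Purified recombinant nsP2pro (150 nM final) in 10 mM Tris-HCl pH 8.0 with 0.01% Tween 20 was preincubated 15 min at room temperature with compound (7 concentrations, up to 25 uM). FRET peptide 2 substrate (2.5 uM final) was then added; fluorescence was read after 1 h.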
CHIKV nsP2 cell: inhibits CHIKV nsP2 protease in cells. shares compounds with nsP2pro primary. cell-based CHIKV nsP2 protease reporter assay. Potency, µM (series often up to 51.1 µM), hits mostly inhibitors. hit rate 10% among 450. AID 1964100; also: nearly all actives have a fitted effect of over 70% in size
NSP2 full ctr: selectivity test for CHIKV nsP2 protease inhibitors: full-length NSP2 | Potency, µM (titrated, usually from 50.7 µM), actives largely listed as inhibitors | hit rate 39% among 410 | AID 1964101 | Full-length CHIKV NSP2 protease enzymatic counterscreen | shares compounds with nsP2pro primary; also: nearly all actives have a fitted effect of over 65% in size
Furin counter: human furin inhibition, counterscreen for nsP2pro inhibitors; Recombinant human furin enzymatic counterscreen, fluorogenic substrate; Potency, µM (series often up to 50.6 µM), most hits filed as inhibitors; hit rate 6% among 410; shares compounds with nsP2pro primary; AID 1964102
NS23 peptide cs: selectivity test for CHIKV nsP2 protease inhibitors: endogenous NS2/3 peptide; shares compounds with nsP2pro primary; Potency, µM (highest dose often 51 µM), most hits filed as inhibitors; Purified CHIKV nsP2 protease, endogenous NS2/3 peptide cleavage; AID 1964103; hit rate 34% among 410; also: nearly all actives have a fitted effect of over 55% in size
Papain counter: selectivity counter-screen for CHIKV nsP2 protease inhibitors: papain; hit rate 5% among 410; Potency, µM (top dose mostly 51 µM), actives largely listed as inhibitors; shares compounds with nsP2pro primary; purified papain protease activity, enzymatic inhibition; AID 1964104
Target sequence (P00784 whole entry, looked up): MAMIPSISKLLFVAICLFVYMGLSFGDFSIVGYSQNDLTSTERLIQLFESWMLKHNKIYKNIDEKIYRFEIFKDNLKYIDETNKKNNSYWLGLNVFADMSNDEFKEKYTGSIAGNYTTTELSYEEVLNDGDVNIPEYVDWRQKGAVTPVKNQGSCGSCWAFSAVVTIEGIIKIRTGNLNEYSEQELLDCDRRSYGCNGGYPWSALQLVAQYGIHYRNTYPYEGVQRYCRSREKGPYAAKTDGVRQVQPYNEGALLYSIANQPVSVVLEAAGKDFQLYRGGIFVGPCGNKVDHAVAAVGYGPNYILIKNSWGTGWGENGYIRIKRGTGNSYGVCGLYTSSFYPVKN
nsP2pro confirm: CHIKV nsP2 protease inhibition, confirmatory qHTS | shares compounds with nsP2pro primary | Potency, µM (doses to about 25.5 µM), usual class: inhibitors | hit rate 43% among 410 | CHIKV nsP2 protease enzymatic activity, qHTS; also: nearly all actives have a fitted effect of over 75% in size
HCV NS3 counter: HCV NS3/4A protease inhibition, counterscreen. shares compounds with nsP2pro primary. HCV NS3/4A protease biochemical counterscreen. Potency, µM (top dose mostly 50.9 µM), hits mostly inhibitors. hit rate 20% among 410. AID 1964106; also: nearly all actives have a fitted effect of over 55% in size
A number is an active result; 0 = inactive; ? = inconclusive. Calls follow the shape of the full dose curve.

SMILES | nsP2pro primary | others
COc1ccnc(NC(=S)N2CCN(c3ccc(Cl)c(Cl)c3)CC2)c1 | 0
[2H]C([2H])([2H])C(O)(CCO[C@@H](C)[C@H]1CC[C@H]2/C(=C/C=C3\C[C@@H](O)C[C@H](O)C3=C)CCC[C@]12C)C([2H])([2H])[2H] | 0
O=C(N[C@H]1CCN2C(=O)c3cc(/C=C/c4ccccc4)ccc3NC(=O)[C@H]12)C1CCCC1 | 0
CCN(C(=O)CO)[C@H]1CN(C(=Nc2cccc(OC(F)F)c2)NC#N)N=C1c1ccc(Cl)c(Cl)c1 | 0
CC(C)(C)OC(=O)N1CCN(c2cccc(NCc3ccc(-c4ccc(C#N)cc4)o3)c2)CC1 | 0
CCC1C(O)C2C3CCC(C(C)CCC(=O)O)C3(C)CCC2C2(C)CCC(O)CC12 (stereo unspecified) | 0
CC(C)N1C[C@@H](COCc2ccccc2)[C@H](c2ccccc2)[S+]1(=O)[O-] | 0
CC1=C(C(=O)OCC2CCCCC2)C(c2ccccc2F)CC(=O)N1 (stereo unspecified) | 0
N#Cc1ccc(-c2ccc(CNc3ccc(C4CCNCC4)cc3)o2)cc1 | 0
Clc1cc(Cl)c(OCC#CI)cc1Cl | 4.42µM | CHIKV nsP2 cell=?;NSP2 full ctr=7.11µM;Furin counter=8.96µM;NS23 peptide cs=5.04µM;Papain counter=0;nsP2pro confirm=2.19µM;HCV NS3 counter=0
CC1(C)CC[C@]2(C(=O)O[C@@H]3O[C@H](CO)[C@@H](O)[C@H](O)[C@H]3O)CC[C@]3(C)C(=CCC4[C@@]5(C)C[C@@H](O)[C@H](O)[C@](C)(C(=O)O)C5CC[C@]43C)C2C1O (stereo partly specified) | 0
COc1cc(/C=C/c2cn(-c3ccc(C(=O)O)cc3)nc2/C=C/c2ccc(O)c(OC)c2)ccc1O | 0
Cc1ccc(NC(=O)CN2C(=O)N/C(=C\c3cccn3-c3cccc(-c4nn[nH]n4)c3)C2=O)cc1 | 0
CCOC(=O)C1CCN(C(=O)C(C)(C)NC(=O)Nc2ccc3ccccc3c2)CC1 | 0
Cc1cccc(-c2noc(CCCC(=O)NCc3ccco3)n2)c1 | 0
c1ccc(-c2cnc(Nc3ccc(OCCN4CCCC4)cc3)s2)cc1 | 0
O=C(O)[C@H]1C2CCC(CC2)[C@@H]1Nc1nc(-c2c[nH]c3ncc(F)cc23)ncc1F | ? | CHIKV nsP2 cell=0;NSP2 full ctr=0;Furin counter=0;NS23 peptide cs=0;Papain counter=?;nsP2pro confirm=?;HCV NS3 counter=0
COc1ccc(-c2ccc(NC(=O)C3CCCC3)cc2)nn1 | 0
O=C1c2ccccc2NC(c2ccccc2O)N1Cc1ccccc1 (stereo unspecified) | 0
Cc1cccc(Nc2ccccc2C(=O)O)c1C | 0
CCOC(=O)CC(SP(=S)(OC)OC)C(=O)OCC (stereo unspecified) | 8.81µM | CHIKV nsP2 cell=0;NSP2 full ctr=23.1µM;Furin counter=0;NS23 peptide cs=18.3µM;Papain counter=?;nsP2pro confirm=5.65µM;HCV NS3 counter=0
C=C1C(=O)O[C@@H]2[C@H]1CC(=O)[C@H](C)[C@@](O)(C(=O)/C=C/C)[C@H]2OC(=O)C(C)CC (stereo partly specified) | ? | CHIKV nsP2 cell=?;NSP2 full ctr=?;Furin counter=0;NS23 peptide cs=13µM;Papain counter=0;nsP2pro confirm=?;HCV NS3 counter=0
Cc1nn(C)c(C)c1CCC(=O)NCCc1ncc(C)n1C1CCCCC1 | 0
CN1CCCC2(C1)CN(C)c1ccc(C(=O)NCC3CCCCC3)cc12 (stereo unspecified) | 0
CCCS(=O)(=O)NC[C@H]1C[C@@H]2CCN1C[C@@H]2c1cc(C(CC)CC)nc(-c2ccncc2)n1 | 0
SMILES | nsP2pro primary | others
Cc1ccc(OCC(=O)N2CCN(CCc3ccncc3)CC2)cc1C | 0
O=S(=O)(Nc1cc(Cl)c(Oc2cnc3ccccc3c2)c(Cl)c1)c1ccc(Cl)cc1Cl | 0
NCCc1noc(-c2ccccc2)n1 | 0
COc1ccccc1OCC(=O)NCc1nc(-c2ccc(Cl)cc2)no1 | 0
COc1ccc(CNC(=O)C2CCC(CNS(=O)(=O)c3ccc4c(c3)CCCC(=O)N4)CC2)cc1 (stereo unspecified) | 0
CCc1ccc(-c2cc3n(n2)CCCN(C(=O)CCc2cc(Cl)no2)C3)cc1 | 0
C=C(C(=O)OC[C@H]1O[C@@H](OC(=O)/C=C/c2ccccc2)[C@H](O)[C@@H](O)[C@@H]1O)C(O)CO (stereo partly specified) | 0
CC1=C2C3OC(=O)C(C)C3(O)CCC2(C)CCC1 (stereo unspecified) | 0
c1c(C2CC2)nnn1C1CNC1 | 8.9µM | CHIKV nsP2 cell=0;NSP2 full ctr=0;Furin counter=0;NS23 peptide cs=?;Papain counter=0;nsP2pro confirm=?;HCV NS3 counter=?
CCOc1ccccc1CN1CCC[C@H]1C(=O)N1CCCCCCNC(=O)CC1 | 0
CC(=O)N1CCN(c2ccc(NCc3ccc(-c4ccc(Br)cc4)o3)cc2)CC1 | 0
CCN(CC)Cc1ccc(C(=O)N(CCc2ccccc2OC)[C@@H]2CCNC2)cc1 | ? | CHIKV nsP2 cell=0;NSP2 full ctr=6.3µM;Furin counter=0;NS23 peptide cs=0;Papain counter=0;nsP2pro confirm=?;HCV NS3 counter=?
c1ccc(CN2CCC[C@H]2c2nc(-c3ccnc(N4CCOCC4)c3)no2)nc1 | 0
CN(CC1CCOC1)C(=O)Cc1ccccc1 (stereo unspecified) | 0
COC(=O)N[C@H](C(=O)N1CCC[C@H]1c1ncc(-c2ccc(-c3ccc(-c4cnc([C@@H]5CCCN5C(=O)[C@@H](NC(=O)OC)C(C)C)[nH]4)cc3)cc2)[nH]1)C(C)C | ? | CHIKV nsP2 cell=0;NSP2 full ctr=?;Furin counter=0;NS23 peptide cs=0;Papain counter=0;nsP2pro confirm=?;HCV NS3 counter=0
CNC(=O)C(C)(C)N1CCC[C@H]1C(=O)NCc1ccccc1 | 0
CC(=O)OCC1=C(C(=O)O)N2C(=O)[C@@H](NC(=O)[C@H](N)c3ccccc3)[C@H]2SC1 | 0
O=C(Cc1cccc(Cl)c1)NC1CCN(Cc2ccc(-c3ccsc3)cc2)C1 (stereo unspecified) | 0
COC(=O)CCC(NC(=O)C(CC(=O)OC)NC(=O)OCc1ccccc1)C(=O)NC(C(=O)NC(CC(=O)OC)C(=O)CF)C(C)C (stereo unspecified) | 0
Cc1cc(C)n2ncc(C(=O)NC3CCC(C(C)(C)C)CC3)c2n1 (stereo unspecified) | 0
Brc1ccc(-c2ccc(C3Nc4cccc5cccc(c45)N3)o2)cc1 | 0
O=C(NCc1nc(-c2ncccn2)no1)c1csc(-c2cccs2)n1 | 0
